# This is part of a sample that, as a whole, favours compounds with a hit. Of some 83,000 tested, about 20% had one in any assay.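 Each cell line was grown in a 96-well plate and treated with one concentration of compound for 48 hours. Values below 10 were considered active.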 Values without a mark were called inactive. Active and inactive are the calls of the source.
# Test system: MCF7 breast
# Assay: NCI-60 one-dose screen, 48 h (100 = growth as untreated, 0 = no growth, -100 = all killed)
# Conditions: 10 µM unless noted
row,Structure (SMILES),growth
1,OCC1C2C=CC(C2)C1CO (centres undefined),111%
2,Fc1ccc(Cc2ccc(F)cc2)cc1,99%
3,O=c1ccc2cc3ccccc3cc2[nH]1,96.6%
4,COc1ccc(-c2nn(-c3ccccc3)cc2/C=C/C(=O)OCc2cn(-c3ccc(F)c(Cl)c3)nn2)cc1,71%
5,COc1ccccc1N1CCN(CCn2c(=O)c3c(c4ccccc4n3C)n(C)c2=O)CC1,93.2%
6,CCCCCCCCCCNC(=O)CCl,74.5%
7,N=S(=O)(NC(=O)c1ccc(Cl)cc1Cl)c1ccc(Br)s1 (centres undefined),91.5%
8,CCOC(=O)/C=C/C(=O)[C@H](CC(C)C)NC(=O)[C@H](Cc1ccccc1)NC(=O)OCc1ccccc1,19.7%
9,COC1/C=C\OC2(C)Oc3c(C)c(O)c4c(O)c(c(CN(C)CCO)c(O)c4c3C2=O)NC(=O)/C(C)=C\C=C/C(C)C(O)C(C)C(O)C(C)C(OC(C)=O)C1C (centres undefined),91.6%
10,COc1nc2c(cc1S(=O)(=O)c1ccccc1)CCc1c-2cnn1Cc1ccccc1,15.4%
11,O=S(=O)(NCCCNc1cc(-c2cn(-c3ccccc3)nc2-c2ccccc2)ccn1)c1ccc(C(F)(F)F)cc1,39.2%
12,N#CC1=C(N)Oc2c(ccc3ccccc23)C1c1cccs1 (centres undefined),7.97% (active)
13,CCN(CC)CCCNc1cc(OC)cc2nc3cc(Cl)ccc3nc12,-2.19% (active)
14,O=C(CN1CCN(c2cc3c(cc2F)c(=O)c(C(=O)O)cn3C2CC2)CC1)Nc1nc(-c2ccc(Cl)cc2)cs1,23.5%

# From PubChem BioAssay (NCI)
